Screens as filed in PubChem.
Most compounds without a hit are left out; they make up all but 5.8% or so of the library.
KB-3-1 tox – kills parental KB-3-1 adenocarcinoma cells; KB-3-1 viability, CellTiter-Glo ATP luminescence, 72 h; Potency, µM (series often up to 46.1 µM), actives largely listed as cytotoxic; 400,000 compounds, 1.4% hits; also: % is scaled to controls: 0 for no effect and ±100 for the full control effect; nearly all actives have a fitted effect of over 60% in size
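Screening of KB-3-1 cells (DMEM, 10% FBS, phenol-red free) ran from lowest to highest compound concentration; after 72 h at 37 °C viability was read luminescently and curves fitted.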
PINK1 expr mod – modulators of PINK1 expression | 410,000 compounds, 0.2% hits | PINK1 immunofluorescence, high-content cytometry, 24 h | Potency, µM (doses to about 76.6 µM), for inactives: at the highest dose activation (PINK1 increase), actives largely listed as activators | AID 624263; active = well fitted activation curve with a large enough effect; inconclusive = small, poorly fitted or top-dose-only effect; cell line not stated here; also: % of control where 0% means no effect; nearly all actives have a fitted effect of over 65% in size
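Cells are seeded, rested 12 hours, then given compound at five concentrations or DMSO for 24 hours. After fixation, blocking and antibody staining, PINK1 amount and mitochondrial localization are scored; CCCP serves as control.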
ALOX12 inh – ALOX12 (human) lipoxygenase inhibition; P18054; purified 12hLO, xylenol orange hydroperoxide absorbance; Potency, µM (highest dose often 108 µM), without a hit: at the highest dose activity change, negative = inhibition, most hits filed as inhibitors; 580,000 compounds, 1.1% hits; also: % is scaled to controls: 0 for no effect and ±100 for the full control effect
Target sequence (P18054 whole entry, looked up): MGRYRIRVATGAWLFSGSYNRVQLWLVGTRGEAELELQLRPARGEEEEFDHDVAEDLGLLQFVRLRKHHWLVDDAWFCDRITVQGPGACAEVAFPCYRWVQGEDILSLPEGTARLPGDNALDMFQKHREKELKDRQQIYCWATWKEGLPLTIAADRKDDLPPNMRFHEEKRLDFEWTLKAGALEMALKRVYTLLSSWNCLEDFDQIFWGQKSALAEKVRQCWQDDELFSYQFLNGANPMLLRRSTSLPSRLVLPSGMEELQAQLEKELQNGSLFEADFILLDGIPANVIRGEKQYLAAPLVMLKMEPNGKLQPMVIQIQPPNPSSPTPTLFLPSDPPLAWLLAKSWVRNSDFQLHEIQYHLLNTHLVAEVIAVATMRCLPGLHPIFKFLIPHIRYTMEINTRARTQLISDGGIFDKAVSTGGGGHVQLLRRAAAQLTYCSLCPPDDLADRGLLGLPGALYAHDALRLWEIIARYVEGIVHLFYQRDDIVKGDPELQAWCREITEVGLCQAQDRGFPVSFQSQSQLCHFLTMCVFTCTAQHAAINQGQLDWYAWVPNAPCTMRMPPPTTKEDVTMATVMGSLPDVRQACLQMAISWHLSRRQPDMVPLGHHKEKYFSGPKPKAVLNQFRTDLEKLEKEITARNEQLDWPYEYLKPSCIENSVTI
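Purified human 12hLO (150 nM final) in 25 mM Hepes, 0.01% Triton X-100, pH 7.0 was preincubated 15 min at room temperature with compound. Then 40 uM arachidonic acid was added, 30 min. Hydroperoxide was read by Fe-XO absorbance ratio 573/405 nm.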
MCF10A rereplic – inducers of DNA re-replication in MCF 10A breast cells; MCF 10A DNA re-replication, Hoechst nuclear intensity, 48 h; Potency, µM (highest dose often 46.1 µM), inactives show at the highest dose activity, positive = re-replication, usual class: activators; 350,000 compounds, 2.9% hits; AID 624296; also: % of control where 0% means no effect; nearly all actives have a fitted effect of over 50% in size
SW480 rerep – induces DNA re-replication in SW480 colon adenocarcinoma cells; 340,000 compounds, 1.8% hits; SW480 DNA re-replication, Hoechst DNA content imaging, 48 h; Potency, µM (series often up to 46.1 µM), for the others: top-dose re-replication activation, actives largely listed as activators; also: % of control where 0% means no effect; nearly all actives have a fitted effect of over 55% in size
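250 cells/well; 23 nL cpd via pin tool; 48 hr, 37 C, 5% CO2; Hoechst 40 min; imager read of total nuclear intensity, ex 405/em 500-530 nm.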
KB-V1 MDR tox – KB-V1 MDR subline cytotoxicity; KB-V1 MDR cells viability, CellTiter-Glo, 72 h; Potency, µM (series often up to 46.1 µM), usual class: cytotoxic; 400,000 compounds, 3.4% hits; also: % is scaled to controls: 0 for no effect and ±100 for the full control effect; nearly all actives have a fitted effect of over 60% in size
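Readout: CellTiter-Glo luminescence, 10 min after addition. Cells: KB-V1 MDR subline, 72 h at 37 degrees C with compound. Analysis: corrected, normalized data fitted to concentration-effect curves.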
* = called active by the depositor; i = inactive; ? = inconclusive; · = not tested or not shown; ! = not active in a repeat; [ ] = dose if it differs, or a comment. Unless noted, calls follow the shape of the dose curve; as a rule, active = well fitted curve in the direction sought with a large enough effect; inconclusive = small, poorly fitted or top-dose-only effect, or another doubt; inactive = no such curve, though single readings can be large; an effect the other way counts as inactive or inconclusive. Potency is read from the fitted curve at half-maximal effect.

SMILES | KB-3-1 tox | PINK1 expr mod | ALOX12 inh | MCF10A rereplic | SW480 rerep | KB-V1 MDR tox
COc1ccc2c(c1)CCC1=C2NC(=S)NC1c1ccc(N(C)C)cc1 (stereo unspecified) | ? | -0.3% | ? | 20.6µM* | 12.5% | ?
CCOC(=O)C(=O)CCc1ccccc1 | · | · | -9.9%[22.9 µM] | · | · | ·
COc1cc(/C=N/n2c(-c3n[nH]c4c3CCC4)n[nH]c2=S)cc(OC)c1O | i | 1.0% | ? | 12.1% | -11.1% | i
CC(C)n1c(N2CCN(S(=O)(=O)c3cccc([N+](=O)[O-])c3)CC2)nc2ccccc21 | i | -0.6% | -0.7% | -4.5% | 4.4% | 18.4µM*
COc1cc2c(cc1OC)C(C)=NCC2 | i | 0.9% | -11.3% | 4.3% | 0.1% | i
Cc1ccc(-c2csc(Nc3ccccn3)n2)cc1C | · | · | 31.6µM* | · | · | ·
CCCOc1ccc(C(=O)C(CN2CCCC2)c2ccccc2)cc1 (stereo unspecified) | 23.1µM* | -4.0% | -13.4% | 8.2µM* | ? | ?
CSc1nnc2c3ccccc3n(CCc3ccccc3)c2n1 | 9.2µM* | 6.9% | -11.7% | ? | ? | i
CCN(CCn1cccn1)Cc1nc(-c2ccccc2)no1 | i | -0.3% | -17.2% | -1.4% | -2.2% | 23.1µM*
CC(=O)c1cccc(NC(=O)c2cc(C3CC3)nc3ccccc23)c1 | · | · | 18.4% | · | · | ·
Cc1nn(CCC(=O)NNC(=S)NCC(C)C)c(C)c1Br | i | 2.1%[38.3 µM] | 5.1% | -3.8% | 3.66µM* | i
Brc1ccoc1-c1nc(-c2ccccc2)no1 | · | · | 52.5% | · | · | ·
N#C/C(=C/c1cccc(F)c1)S(=O)(=O)c1ccc(Br)cc1 | · | · | 22.4µM* | · | · | ·
O=C(Nc1ccc(Br)cn1)c1ccc2nccnc2c1 | ? | 13.6% | -3.0% | ? | ? | 16.4µM*
COc1ccc(CCNC(=O)CN(c2cccc([N+](=O)[O-])c2)S(C)(=O)=O)cc1 | i | -1.0% | -6.2% | 2.0% | -13.9% | i
CCc1nn(CCCC(=O)NCc2ccc(OC(C)C)cc2)c(=O)c2cc3occc3n12 | 7.31µM* | 0.3% | 1.2% | ? | ? | ?
O=C(C1CCCN(Cc2ccccc2[N+](=O)[O-])C1)N1CCCCC1 (stereo unspecified) | ? | -0.5% | 2µM* | -8.0% | -13.6% | i
CCOc1ccccc1N(C(=O)c1snc(C(N)=O)c1N)C(C(=O)NC1CCCC1)c1ccco1 (stereo unspecified) | i | 2.2% | -10.7% | 15.4% | 2.1% | 10.3µM*
Cc1[nH]nc2c1C(c1ccccn1)N(c1ccc(Br)cc1)C2=O (stereo unspecified) | i | 2.7%[38.3 µM] | -9.5% | -3.8% | -7.1% | 18.4µM*
COc1ccccc1C(=O)NCC(=O)N/N=C/c1cc(Br)ccc1OC(=O)/C=C\c1ccco1 | i | 14.5% | -13.6% | 16.4µM* | ? | ?
N#Cc1ccc(/C=C2\Oc3cc(O)ccc3C2=O)cc1 | · | · | 14.2% | · | · | ·
COc1cc(NC(=O)c2cc(-c3cccs3)on2)cc(OC)c1OC | ? | 5.6% | 11.0% | ? | ? | 6.51µM*
C=CC[n+]1c(-c2ccc(Cl)cc2Cl)csc1Nc1c(C)n(C)n(-c2ccccc2)c1=O | ? | 5.4% | ? | ? | ? | i
Cc1cc(N2C(=O)C(O)=C(C(=O)c3ccc(C)o3)C2c2cccc(Oc3ccccc3)c2)no1 (stereo unspecified) | i | -0.5% | ? | 25.9µM* | ? | i
OCC1CCN(c2ccccc2)C1 (stereo unspecified) | · | · | -30.3% | · | · | ·
SMILES | KB-3-1 tox | PINK1 expr mod | ALOX12 inh | MCF10A rereplic | SW480 rerep | KB-V1 MDR tox
Cc1ccc(-n2c(CNc3ccc(C)c(Cl)c3)n[nH]c2=S)cc1 | i | 7.7% | 44.7µM* | 6.8% | -40.9% | i
Cc1ccc(S[C@@H](CCN2CC[C@H](C(C)(C)C)CCC2=O)c2ccccc2)cc1 | ? | 1.5% | ? | ? | 0.5% | ?
Cc1cccc(Cl)c1OCCCCn1ccnc1 | i | -3.3%[38.3 µM] | -11.1% | 9.7% | 4.6% | 20.6µM*
Cc1cc(C)n2nc(SC(C)C(=O)Nc3cc(Cl)ccc3Cl)nc2n1 (stereo unspecified) | · | · | -0.4% | · | · | ·
Cc1ccc(S(=O)(=O)N2CCN(c3ncnc4sccc34)CC2)cc1C | ? | -1.9% | 2.1% | ? | 7.7% | 5.17µM*
CS(=O)(=O)Nc1cccc(-c2nc(-n3ccnc3)c3ccccc3n2)c1 | · | -0.8% | ? | · | · | ·
CCOC(=O)c1[nH]c2c(c1C)C(=O)CC(c1ccc(F)cc1)C2 (stereo unspecified) | ? | 11.9% | 482.4% | ? | ? | ?
O=C(O)C(c1c[nH]c2cc(Br)ccc12)N1CCN(Cc2ccc(Cl)cc2Cl)CC1 (stereo unspecified) | · | · | 39.8µM* | · | · | ·
O=c1cc(-c2ccc(OCc3ccccc3)cc2)oc2cc(OCc3ccccc3)cc(OCc3ccccc3)c12 | i | 0.4% | 35.5µM* | 1.1% | 0.5% | i
Cc1ccc(-c2nc3cc(NS(=O)(=O)c4ccc(C)cc4)ccc3o2)cc1 | i | 5.7%[38.3 µM] | ? | ? | ? | i
COc1ccc(C(C(=O)NC2CCCC2)N(C(=O)c2snc(-c3ccc(F)cc3)c2N)c2ccc(OC)cc2)cc1 (stereo unspecified) | i | -4.0% | -24.9% | 9.2% | 0.6% | i
Cc1ccc(-c2csc3ncnc(SCC(=O)O)c23)cc1 | i | -0.6% | ? | -4.1% | 0.6% | i
c1ccc(OCCN2CCN(C(c3ccccc3)c3ccccc3)CC2)cc1 | i | ? | ? | ? | 0.651µM* | i
S=C(c1ccc(-c2ccccc2Cl)o1)N1CCCCC1 | i | 6.6% | ? | ? | 16.3% | i
C=C(C)Cn1c(SCC(=O)O)nc2c1c(=O)n(C)c(=O)n2C | · | · | -6.6% | · | · | ·
O=C(O)CN1CCNCCN(CC(=O)O)CCNCC1 | ? | 3.0% | 0.5% | -9.2% | 2.91µM* | ?
CC(NC(=O)CCc1c[nH]c2ccccc12)c1ccco1 (stereo unspecified) | · | · | -52.7% | · | · | ·
OC(c1ccccc1)(c1ccccc1)C1CCN(Cc2cccc(OCc3ccccc3)c2)CC1 | · | · | -91.5% | · | · | ·
C/C(=N\NC(=O)c1ccccc1NC(=O)c1ccc(Cl)cc1)c1ccncc1 | 1.46µM* | 5.3% | 7.5% | 1.5% | 3.8% | 1.3µM*
CC(C)c1ccccc1NC(=O)C1CC2CCC1C2 (stereo unspecified) | · | · | -3.0% | · | · | ·
Cc1ccc(Sc2nc(C)c([N+](=O)[O-])c(C)c2C#N)cc1 | i | 1.2% | 0.0% | ? | -37.4% | i
O=C(NCCc1ccc(F)cc1)C(=O)NCC1CCCN1S(=O)(=O)c1ccccc1 (stereo unspecified) | 18.4µM* | 3.3% | 15.3% | ? | ? | 5.8µM*
S=C(Nc1cc(Cl)cc(Cl)c1)NC1CCN(Cc2ccccc2)CC1 | ? | -1.4% | ? | ? | ? | ?
